# CCHF vOTU inh-1 = blocks the CCHF virus ovarian tumor domain protease; CCHFV vOTU protease, Pep-AMC fluorescence; inhibition, % at 11.5 µM; actives 0.55% (n = 370,000); further: 0% = vehicle wells with enzyme and 100% = no enzyme wells
# PriA SSB inh = inhibitors of Klebsiella pneumoniae PriA binding to SSB C-terminal tail; AlphaScreen SSBct-PriA binding, biotinylated peptide; inhibition, % at 33 µM; actives 0.6% (n = 430,000); AID 1272365; in the data active means inhibition mostly above about 37%, no sharp cut-off; inactive means mostly below about 20%;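 further: plate controls were negative control peptide for no effect and reference peptide for full effect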
# BH1578 lux ind = induces V. cholerae light production without autoinducers. V. cholerae BH1578 lux reporter, luminescence, 6 h. activation, % at 18.7 µM. actives 0.16% (n = 350,000). AID 588436; in the data active means activation mostly above about 9.7%, no sharp cut-off
# PrPC surface inh = reduces human prion protein on the cell surface; cell surface PrPC, TR-FRET read-out; inhibition, % at 13.8 µM; actives 0.43% (n = 370,000); P04156; in the data active means inhibition above about 24%; further: 0% = median of the test wells and 100% = reference compound wells
# VHR inh abs = DUSP3 (human) phosphatase inhibition; P51452; recombinant VHR phosphatase, pNPP absorbance; inhibition, % at 13.3 µM; actives 0.52% (n = 290,000); in the data active means inhibition above about 50%
# Target sequence (P51452 whole entry, looked up): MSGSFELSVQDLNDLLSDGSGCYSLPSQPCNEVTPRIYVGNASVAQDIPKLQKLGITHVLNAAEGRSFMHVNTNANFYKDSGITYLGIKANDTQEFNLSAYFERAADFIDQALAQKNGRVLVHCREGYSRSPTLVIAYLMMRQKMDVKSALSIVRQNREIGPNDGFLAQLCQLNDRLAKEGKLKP
# TcdB inh = blocks C. difficile toxin B glycohydrolase activity; inhibition, % at 9.99 µM; TcdB glycohydrolase enzymatic assay, plate reader; P18177; actives 0.24% (n = 350,000); AID 652162; in the data active means inhibition above about 10%
# CCHF vOTU inh-2 = CCHFV vOTU protease inhibition, confirmation; Recombinant CCHFV vOTU, Pep-AMC fluorescence; inhibition, % at 11.5 µM; shares compounds with CCHF vOTU inh-1; AID 686976; actives 17% (n = 1,900)
# * hit, by the source's call; i = inactive; · = no result shown. An excerpt weighted towards active compounds, which were near 1.5% of everything screened. Unless noted, no stated cut-off is given here; in the data, active means inhibition above about 30%; inactive means the rest.
SMILES,CCHF vOTU inh-1,PriA SSB inh,BH1578 lux ind,PrPC surface inh,VHR inh abs,TcdB inh,CCHF vOTU inh-2
O=C(OCC(=O)c1ccc[nH]1)c1ccc([N+](=O)[O-])cc1,-14,1,i,-14,·,0,·
Cc1[nH]cnc1CN1CCc2c(c3ccccc3n2C)C1=O,72*,0,0,-2,·,1,24
CCc1nnc(N/N=C/c2cccs2)n1N,89*,·,0,-7,15,·,-3
COc1cccc(Oc2ccc(S(=O)(=O)N3CCCC3)cc2[N+](=O)[O-])c1,34*,4,-1,-8,12,-4,-12
COc1ccc(S(=O)(=O)N2CCOCC2)cc1NC(=O)CSc1ccccc1,0,-8,i,8,21,2,·
C(=NN=Cc1cccs1)c1cccs1,·,4,·,·,·,·,·
O=C(NC1(O)C(=O)c2ccccc2C1=O)c1ccccc1,49*,3,2,4,1,·,31*
CC(C)c1ccc(NC(=O)CSc2cccc3cccnc23)cc1,·,41,·,·,·,·,·
Cc1ccc(CN2CCCCC(NC(=O)c3ccc(-c4ccccc4)cc3)C2=O)cc1 (centres undefined),2,·,·,1,·,·,·
COc1cccc2c1C(=O)c1c(O)c3c(c(O)c1C2=O)C[C@](O)(C(C)=O)C[C@H]3O[C@@H]1C[C@@H](N)[C@@H](O)[C@@H](C)O1,31*,33,i,-28,·,-24,-7
O=C(NC(c1ccc(F)cc1)c1ccc2ccccc2n1)C1CCN(CCOc2ccc(F)cc2)CC1 (centres undefined),32*,·,0,-7,·,-10,-10
CCOc1ccc(NC2=C(OC)C(=O)c3ccccc3C2=O)cc1,62*,112,-1,-2,2,·,10
Nc1ncnc2nn(C3OC(CO)C(O)C3O)nc12 (centres undefined),11,·,1,8,·,3,·
COC(=O)c1cc(NS(=O)(=O)c2ccc(N3CCC(C)CC3)c([N+](=O)[O-])c2)cc(C(=O)OC)c1,34*,56*,-1,5,9,-12,-4
Cn1cc(C(=O)C(=O)N2CCCc3ccccc32)c2ccccc21,5,-10,1,9,8,3,·
Cc1ccc(NC(=O)NCc2ccc3c(c2)OCO3)cc1C,-18,4,0,-2,17,0,·
CN(C(=O)COC(=O)COc1ccc2ccccc2c1)c1c(N)n(Cc2ccccc2)c(=O)[nH]c1=O,30*,6,-6,-5,·,1,-41
Cc1ccc(C(=O)c2ccc(C)cc2)cc1,-3,-40,-1,-6,17,1,·
Cc1nn(C)c(C)c1S(=O)(=O)N1CC(S(=O)(=O)Cc2ccco2)C1,·,16,·,·,·,·,·
COc1ccc(-c2cc(=O)n(CC(=O)N3CCCC3)cn2)cc1,·,-21,·,·,·,·,·
Oc1ccc(C=Nc2cccc3ncccc23)c(O)c1,44*,96*,-3,-4,-10,·,-10
CCc1ccc(-c2csc(NC(=O)C3CC(=O)N(c4ccc5c(c4)OCCO5)C3)n2)cc1 (centres undefined),30*,10,2,6,5,1,-22
CC(=O)Nc1ccc(NC(=O)c2ccc(S(=O)(=O)N3CCCCCC3)cc2)cc1,43*,·,-1,-8,·,0,0
O=C(COC(=O)CNC(=O)c1ccccc1)NCCc1ccccc1,-1,0,0,-1,12,1,·
CSc1ccc(/C=C(/NC(=O)c2ccco2)C(=O)N2CCOCC2)cc1,30*,-13,i,-8,18,3,-15
SMILES,CCHF vOTU inh-1,PriA SSB inh,BH1578 lux ind,PrPC surface inh,VHR inh abs,TcdB inh,CCHF vOTU inh-2
O=c1[nH]c(Nc2ccccc2)cc2cc(Br)ccc12,101*,0,i,0,·,1,98*
CC1CCC/C(=N\NC(=O)COc2ccc(Cl)cc2Cl)C1 (centres undefined),-12,·,-12,-2,23,·,·
Cn1c(CC2C(=O)Nc3ccc(Br)cc32)nc2ccccc2c1=O (centres undefined),-4,2,0,3,-4,3,·
CCOc1ccc(NC(=S)Nc2ccc3nsnc3c2)cc1,118*,0,-1,-13,17,·,92*
Cc1ccc(NC(=O)CCn2c(=S)[nH]c3ccccc3c2=O)cc1Cl,·,-16,·,·,·,·,·
Cc1ccc([N+](=O)[O-])cc1N(CC(=O)Nc1ccc(S(=O)(=O)Nc2cccc(C(F)(F)F)c2)cc1)S(C)(=O)=O,30*,-2,0,24,4,·,-9
CCNC(=O)CC1CSc2nc3c(cnn3-c3ccccc3)c(=O)n21 (centres undefined),·,8,·,·,·,·,·
Clc1cc(Cl)nc(-c2ccccn2)n1,·,26,·,·,·,·,·
COC(=O)c1ccccc1NC(=O)CCCOc1cc(=O)n(C)c2ccccc12,21,·,i,-1,·,1,·
Clc1cccc(-c2ccccn2)n1,·,14,·,·,·,·,·
Nc1ccc2nc3c(=O)n(CCc4ccccc4)c(=O)[nH]c3nc2c1,6,-8,-1,-12,2,1,·
COc1ccc(S(=O)(=O)NCc2ccnc(N3CCOCC3)n2)c(C)c1C,·,0,·,·,·,·,·
CCOC(=O)C1(CCCc2ccccc2)CCN(C(=O)Cc2nonc2C)CC1,31*,-10,i,8,18,0,-2
COc1cc(/C=C2\C(=O)N(c3ccccc3)N=C2C)ccc1Oc1ccc([N+](=O)[O-])cc1[N+](=O)[O-],48*,7,-3,-29,8,·,-1
Cc1nnc(NC(=O)CN2CCN(CC(O)c3ccco3)CC2)s1 (centres undefined),·,-16,·,·,·,·,·
C=CCN1C(=O)CSc2cnn(CC(=O)Nc3ccccc3C(F)(F)F)c(=O)c21,·,-1,·,·,·,·,·
COc1ccc(S(=O)(=O)Nc2ccc(Nc3cc(-n4ccnc4)nc(C)n3)cc2)c(C)c1C,·,-3,·,·,·,·,·
CCc1c(-c2cccc(F)c2)ncn1CCc1ccccc1OC,30*,·,·,3,·,2,-4
COc1ccc2nc(SCC(=O)Nc3nonc3C)[nH]c2c1,-4,4,2,-4,3,-1,·
CCCS(=O)(=O)N1CCCc2cc(N)ccc21,·,29,·,·,·,·,·
Cc1ccc(C(=O)OCC(=O)NCc2ccccc2)s1,-8,·,0,5,·,0,·
CC(=O)C1=C(C)OC2(O)c3ccccc3C(=O)C12O (centres undefined),71*,-6,-1,-2,21,-1,-8
N#C/C(=C(/O)c1cccc(F)c1)c1nc2ccccc2s1,10,-2,3,2,3,0,·
O=C(c1ccc(Cl)cc1)N1CCCCC(Sc2ncnc3sccc23)C1=O (centres undefined),·,-9,·,·,·,·,·
O=C(CN(c1ccc(F)cc1)S(=O)(=O)c1ccc2c(c1)OCCO2)NCc1ccncc1,9,11,0,-5,33,·,·
CC(C)(C)OC(=O)N1CCCC(C(=O)Nc2cccc(C(=O)NCCCCc3ccccc3)c2)C1 (centres undefined),35*,-1,1,13,·,-4,-3
CC1([N+](=O)[O-])COP(=O)(Nc2cccc(Cl)c2)OC1 (centres undefined),38*,-8,i,-4,·,0,-18
Cn1nc(C(=O)NCCn2nc(-n3cncn3)ccc2=O)ccc1=O,·,-12,·,·,·,·,·

# Compound activity: PubChem BioAssay, several laboratories
